Measurements reported in PubChem BioAssay (Tox21).
Records with an inconclusive call do not appear. Activity calls are given as the source filed them. Unless noted, calls follow the shape of the dose curve; as a rule, active = well fitted curve in the direction sought with a large enough effect in the repeat runs; inconclusive = weak or mixed curves; inactive = no such curve, though single readings can be large; an effect the other way counts as inactive or inconclusive.

What was measured:
[1] = A CellTox Green Cytotoxicity Assay to monitor cytotoxicity in HEK293 cells - 32 hour (AID 1224881); also: nearly all actives have a fitted effect of over 40% in size; also: potency is read from the fitted curve at half-maximal effect
Summary of the method: (§1)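 HEK293 cells premixed with CellTox Green dye were seeded at 600 cells/well and left 5 h at 37 C/5% CO2 before pin transfer of 23 nL compound in DMSO. Fluorescence from dye bound to dead-cell DNA was read during 40 h treatment.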

[2] = A CellTox Green Cytotoxicity Assay to monitor cytotoxicity in HepG2 cells - 0 hour (AID 1224882); also: nearly all actives have a fitted effect of over 35% in size; also: potency is read from the fitted curve at half-maximal effect
Summary of the method: (§2)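 HepG2 cells were seeded together with the CellTox Green dye at 600 cells/well, left 5 h at 37 C/5% CO2, then given compounds in DMSO. Fluorescence from dye bound to dead-cell DNA was read repeatedly over 40 h of treatment at 37 C.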

[3] = A CellTox Green Cytotoxicity Assay to monitor cytotoxicity in HepG2 cells - 32 hour (AID 1224883); also: nearly all actives have a fitted effect of over 50% in size; also: potency is read from the fitted curve at half-maximal effect
Summary of the method: as §2

[4] = A CellTox Green Cytotoxicity Assay to monitor cytotoxicity in HEK293 cells - 8 hour (AID 1224884); also: nearly all actives have a fitted effect of over 35% in size; also: potency is read from the fitted curve at half-maximal effect
Summary of the method: as §1

[5] = qHTS RealTime-Glo MT Cell Viability Assay in HepG2 cells - 16 hour (AID 1224885); also: nearly all actives have a fitted effect of over 50% in size; also: potency is read from the fitted curve at half-maximal effect
Summary of the method: (§3)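 Viability was tracked continuously by NanoLuc luminescence from prosubstrate reduced by living HepG2 cells, at successive time points over 40 h of compound exposure. Cells with reagent were preincubated 5 h at 37 °C before compound addition.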

[6] = qHTS RealTime-Glo MT Cell Viability Assay in HEK293 cells - 24 hour (AID 1224886); also: top concentration of the series differs between compounds; nearly all actives have a fitted effect of over 50% in size
Summary of the method: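 Viability tracked continuously by luminescence as live cells reduce a prosubstrate for NanoLuc; HEK293 cells preincubated 5 h, compound-treated at 37 C, and read at 0, 8, 16, 24, 32 and 40 h.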

[7] = qHTS RealTime-Glo MT Cell Viability Assay in HEK293 cells - 8 hour (AID 1224887); also: top concentration of the series differs between compounds; nearly all actives have a fitted effect of over 50% in size
Summary of the method: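 HEK293 cells mixed with RealTime-Glo reagents (NanoLuc plus cell-permeant prosubstrate) at 600 cells/well, preincubated 5 h at 37 C/5% CO2, then given 23 nL compound in DMSO. Nonlytic luminescence from viable cells was read at 0, 8, 16, 24, 32 and 40 h.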

[8] = A CellTox Green Cytotoxicity Assay to monitor cytotoxicity in HEK293 cells - 16 hour (AID 1224888); also: nearly all actives have a fitted effect of over 35% in size; also: potency is read from the fitted curve at half-maximal effect
Summary of the method: as §1

[9] = qHTS RealTime-Glo MT Cell Viability Assay in HepG2 cells - 0 hour (AID 1224889); also: nearly all actives have a fitted effect of over 50% in size
Summary of the method: as §3

[10] = A CellTox Green Cytotoxicity Assay to monitor cytotoxicity in HepG2 cells - 8 hour (AID 1224890); also: nearly all actives have a fitted effect of over 45% in size; also: potency is read from the fitted curve at half-maximal effect
Summary of the method: as §2

[11] = qHTS assay to identify small molecule antagonists of the estrogen receptor alpha (ER-alpha) signaling pathway using the BG1 cell line in the presence of 0.1 nM 17-beta-estradiol - cell viability counter screen (AID 1259241); also: nearly all actives have a fitted effect of over 40% in size
Summary of the method: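 Measures cytotoxicity alongside the ER-alpha antagonist readout: VM7Luc4E2 cells, charcoal-stripped serum, 0.1 nM 17beta-estradiol final, 22 hr compound incubation at 37C, CellTiter-Fluor fluorescence.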

[12] = qHTS assay to identify small molecule antagonists of the androgen receptor (AR) signaling pathway using the MDA cell line in the presence of 0.5 nM R1881 - cell viability counter screen (AID 1259242); also: nearly all actives have a fitted effect of over 45% in size
Summary of the method: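 MDA-kb2 cells (human breast carcinoma, stably carrying MMTV-luciferase reporter) were exposed to compounds with 0.5 nM R1881 (final) for 16 hr at 37C, 0% CO2; viability then read as live-cell protease fluorescence (CellTiter-Fluor, 30 min) in the same wells.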

[13] = target: Estrogen receptor (Homo sapiens) (UniProt P03372); experiment: qHTS assay to identify small molecule antagonists of the estrogen receptor alpha (ER-alpha) signaling pathway using the BG1 cell line in the presence of 0.1 nM 17-beta-estradiol (AID 1259244); also: nearly all actives have a fitted effect of over 50% in size
Summary of the method: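 VM7Luc4E2 cells (endogenous full-length ER-alpha, stable 4xERE-luciferase) were grown 5 days in phenol red-free medium with charcoal-stripped FBS, then exposed 22 h at 37C to compounds plus 0.1 nM (final) 17beta-estradiol; ONE-Glo luminescence read-out.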

[14] = qHTS assay to identify small molecule HDAC inhibitors (AID 1259364); also: top concentration of the series differs between compounds; nearly all actives have a fitted effect of over 45% in size
Summary of the method: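 Wild-type HCT-116 cells were plated overnight, exposed to compounds for 2 h at 37 °C, then given HDAC-Glo class I/II luminogenic reagent for 30 min at room temperature before luminescence was read.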

[15] = qHTS assay to identify small molecule HDAC inhibitors - cell viability counter screen (AID 1259365)
Summary of the method: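 Following a 2hr exposure of overnight-plated wild-type HCT-116 cells to DMSO-delivered compounds, CellTiter-Glo was added and luminescence recorded after 30min at room temperature.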

[16] = qHTS assay to identify small molecule agonists of the sonic hedgehog signaling (Shh) pathway - cell viability counter screen (AID 1259366); also: nearly all actives have a fitted effect of over 50% in size
Summary of the method: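 After a 4hr attachment at 37C, NIH/3T3 cells bearing an integrated Gli1-driven luciferase reporter were dosed with compounds. Treatment lasted 24hr, with the final hour including CellTiter-Fluor for a fluorescence viability measurement.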

[17] = qHTS assay to identify small molecule antagonists of the sonic hedgehog signaling (Shh) pathway - cell viability counter screen (AID 1259367); also: nearly all actives have a fitted effect of over 55% in size
Summary of the method: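 After a 4 hr settling period, 3T3 Gli1-Luc cells were treated with DMSO-dissolved chemicals and conditioned medium, kept 24 hr at 37C in 5% CO2, and assayed for viability by CellTiter-Fluor fluorescence following 1 hr reagent incubation.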

[18] = target: Androgen receptor (Homo sapiens) (UniProt P10275); experiment: qHTS assay to identify small molecule antagonists of the androgen receptor (AR) signaling pathway using the MDA cell line in the presence of 0.5 nM R1881 (AID 1259243); also: nearly all actives have a fitted effect of over 50% in size
Summary of the method: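 MDA-kb2 human breast carcinoma cells carrying an MMTV-luciferase reporter (AR- and GR-responsive) were plated, rested 5 hr at 37C, dosed with compounds, then stimulated with 0.5 nM R1881 (final) for 16 hr; luminescence was read after ONE-Glo.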

[19] = qHTS assay to identify small molecule phospholipidosis (PLD) inducers (AID 1259344; active = well fitted curve in the direction sought with a large enough effect; an effect the other way counts as inactive or inconclusive)
Summary of the method: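 HepG2 cells grown on collagen I take up LipidTOX Red while exposed to compound for 24 h; after fixation they are imaged at 20x and pit metrics are extracted.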

[20] = qHTS assay to identify small molecule agonists of the sonic hedgehog signaling (Shh) pathway (AID 1259368; calls by dose curve; also: series mostly up to about 92 µM; nearly all actives have a fitted effect of over 15% in size)
Summary of the method: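 NIH/3T3-derived 3T3Gli1-Luc cells carrying a stably integrated Gli1 response element–firefly luciferase reporter were plated, left 4 hr at 37 C, then given compounds in DMSO for 24 hr. Luminescence was read 30 min after adding luciferase reagent.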
% is scaled to controls: 0 for no effect and ±100 for the full control effect.

Chain of Androgen receptor (Homo sapiens) (P10275 whole entry, looked up): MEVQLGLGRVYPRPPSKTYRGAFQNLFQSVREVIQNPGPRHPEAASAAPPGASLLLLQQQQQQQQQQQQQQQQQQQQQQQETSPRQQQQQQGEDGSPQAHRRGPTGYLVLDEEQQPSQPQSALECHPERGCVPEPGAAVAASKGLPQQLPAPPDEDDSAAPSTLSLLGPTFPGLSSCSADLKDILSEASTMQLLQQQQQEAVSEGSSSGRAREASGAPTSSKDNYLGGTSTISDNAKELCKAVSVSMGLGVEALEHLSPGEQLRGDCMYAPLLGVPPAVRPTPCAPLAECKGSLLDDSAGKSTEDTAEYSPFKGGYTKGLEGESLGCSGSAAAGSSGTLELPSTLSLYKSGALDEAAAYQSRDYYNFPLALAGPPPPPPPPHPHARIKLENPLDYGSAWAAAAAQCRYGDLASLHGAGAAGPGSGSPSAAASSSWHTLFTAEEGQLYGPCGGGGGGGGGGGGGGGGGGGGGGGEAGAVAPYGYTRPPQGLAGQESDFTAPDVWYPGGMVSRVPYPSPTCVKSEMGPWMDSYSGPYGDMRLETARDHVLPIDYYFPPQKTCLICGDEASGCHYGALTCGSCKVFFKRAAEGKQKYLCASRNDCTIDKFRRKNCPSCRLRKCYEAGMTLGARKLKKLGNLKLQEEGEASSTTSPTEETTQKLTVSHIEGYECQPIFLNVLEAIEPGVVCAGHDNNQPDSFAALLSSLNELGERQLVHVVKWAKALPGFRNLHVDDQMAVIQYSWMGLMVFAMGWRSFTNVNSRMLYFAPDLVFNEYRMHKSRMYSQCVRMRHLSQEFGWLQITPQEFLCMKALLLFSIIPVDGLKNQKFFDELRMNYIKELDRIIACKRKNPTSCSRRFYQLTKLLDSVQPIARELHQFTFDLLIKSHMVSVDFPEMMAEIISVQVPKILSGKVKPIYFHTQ
Chain of Estrogen receptor (Homo sapiens) (P03372 whole entry, looked up): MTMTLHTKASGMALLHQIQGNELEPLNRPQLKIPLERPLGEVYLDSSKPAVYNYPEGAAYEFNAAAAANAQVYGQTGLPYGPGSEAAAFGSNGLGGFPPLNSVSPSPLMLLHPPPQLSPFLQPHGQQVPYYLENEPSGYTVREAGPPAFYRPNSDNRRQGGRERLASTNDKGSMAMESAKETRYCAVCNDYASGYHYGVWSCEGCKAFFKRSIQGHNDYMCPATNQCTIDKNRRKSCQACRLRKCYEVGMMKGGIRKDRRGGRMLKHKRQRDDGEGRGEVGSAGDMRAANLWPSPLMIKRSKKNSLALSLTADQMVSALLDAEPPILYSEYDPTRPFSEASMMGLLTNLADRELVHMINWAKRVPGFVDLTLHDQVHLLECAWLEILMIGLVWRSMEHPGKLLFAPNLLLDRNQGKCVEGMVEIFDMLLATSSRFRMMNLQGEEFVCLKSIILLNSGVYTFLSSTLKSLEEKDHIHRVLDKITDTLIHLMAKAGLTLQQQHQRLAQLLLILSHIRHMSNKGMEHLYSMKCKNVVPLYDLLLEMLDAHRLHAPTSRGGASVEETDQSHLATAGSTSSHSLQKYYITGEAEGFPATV

O=C(O)c1cccc(O)c1
inactive: Potency [1] | Potency [2] | Potency [3] | Potency [4] | Potency [5] | Potency [6] | Potency [7] | Potency [8] | Potency [9] | Potency [10] | Potency [11] | Potency [12] | Potency [13] | Potency [14] | Potency [15] | Potency [16] | Potency [17]

O=C(CCCCCCCCC#CI)Oc1ccccc1
active: Potency [5] 15.1 µM
inactive: Potency [1] | Potency [2] | Potency [3] | Potency [4] | Potency [6] | Potency [7] | Potency [8] | Potency [9] | Potency [10] | Potency [11] | Potency [12] | Potency [18] | PLD induction [19] 8.17% [at 7.66 µM] | Potency [14] | Potency [15] | Potency [16] | Potency [17]

CC1CN(c2cc3c(cc2F)c(=O)c(C(=O)O)cn3-c2ccc(F)cc2F)CCN1 (centres undefined)
inactive: cytotoxicity increase [1] -2.92% [at 6.97 µM] | cytotoxicity [2] 5.97% [at 6.97 µM] | cytotoxicity increase [3] 0.181% [at 6.97 µM] | cytotoxicity increase [4] 1.21% [at 6.97 µM] | activity change, negative = cytotoxic [5] 2.01% [at 6.97 µM] | activity change, negative = cytotoxicity [6] 6.23% [at 6.97 µM] | activity change, negative = cytotoxicity [7] 7.56% [at 6.97 µM] | activity change [8] -0.883% [at 6.97 µM, active compounds read high] | activity change, negative = cytotoxicity [9] -3.32% [at 6.97 µM] | cytotoxicity increase [10] -0.506% [at 6.97 µM] | activity change, negative = cytotoxicity [11] 6.15% [at 8.39 µM] | viability change, negative = cytotoxic [12] 6.65% [at 8.39 µM] | activity change, negative = inhibition [13] -1% [at 8.39 µM] | outcome [19] | activity change, negative = inhibition [14] -3.12% [at 8.39 µM] | activity change, negative = cytotoxicity [15] -1.14% [at 8.39 µM] | viability change, negative = cytotoxic [16] -8.68% [at 8.39 µM] | viability change, negative = cytotoxic [17] 5.63% [at 8.39 µM]

O=C(O)c1ccc(CO)o1
inactive: Potency [1] | Potency [2] | Potency [3] | Potency [4] | Potency [5] | Potency [6] | Potency [7] | Potency [8] | Potency [9] | Potency [10] | Potency [11] | Potency [12] | Potency [14] | Potency [15] | Potency [16] | Potency [17]

O=C(O)Cc1ccc(-c2ccccc2)cc1
inactive: Potency [1] | Potency [2] | Potency [3] | Potency [4] | Potency [5] | Potency [6] | Potency [7] | Potency [8] | Potency [9] | Potency [10] | Potency [11] | Potency [12] | Potency [18] | Potency [13] | outcome [19] | Potency [15] | Potency [16] | Potency [17] | Potency [20]

CC(C)CCCC(=O)O
inactive: Potency [1] | Potency [2] | Potency [3] | Potency [4] | Potency [5] | Potency [6] | Potency [7] | Potency [8] | Potency [9] | Potency [10] | Potency [11] | Potency [12] | Potency [18] | Potency [13] | Potency [14] | Potency [15] | Potency [16] | Potency [17]

CCCOC(=O)c1ccc(C(=O)OCCC)nc1
inactive: Potency [1] | Potency [2] | Potency [3] | Potency [4] | Potency [5] | Potency [6] | Potency [7] | Potency [8] | Potency [9] | Potency [10] | Potency [11] | Potency [12] | Potency [18] | Potency [13] | Potency [15] | Potency [16] | Potency [17] | Potency [20]

COC(=O)[C@@H]1CC2=CC(=O)CC[C@]2(C)[C@@]23O[C@@H]2C[C@@]2(C)[C@@H](CC[C@@]24CCC(=O)O4)[C@H]13
inactive: Potency [1] | Potency [2] | Potency [3] | Potency [4] | Potency [5] | Potency [6] | Potency [7] | Potency [8] | Potency [9] | Potency [10] | Potency [11] | Potency [12] | Potency [13] | outcome [19] | Potency [14] | Potency [15] | Potency [16] | Potency [17] | Potency [20]

CC(C)OCC1CO1 (centres undefined)
inactive: Potency [1] | Potency [2] | Potency [3] | Potency [4] | Potency [5] | Potency [6] | Potency [7] | Potency [8] | Potency [9] | Potency [10] | Potency [11] | Potency [12] | Potency [13] | Potency [15] | Potency [16] | Potency [20]

CCCCCC=CCC=CCCCCCCCC(=O)OCC
inactive: Potency [1] | Potency [2] | Potency [3] | Potency [4] | Potency [5] | Potency [6] | Potency [7] | Potency [8] | Potency [9] | Potency [10] | Potency [11] | Potency [12] | Potency [13] | outcome [19] | Potency [14] | Potency [15] | Potency [16] | Potency [17] | Potency [20]

CC(CCO)CCc1ccccc1 (centres undefined)
inactive: Potency [1] | Potency [2] | Potency [3] | Potency [4] | Potency [5] | Potency [6] | Potency [7] | Potency [8] | Potency [9] | Potency [10] | Potency [11] | Potency [12] | Potency [13] | Potency [14] | Potency [15] | Potency [16] | Potency [17] | Potency [20]

c1cnc2c(n1)CCCC2
inactive: Potency [5] | Potency [6] | Potency [7] | Potency [9] | Potency [11] | Potency [12] | Potency [18] | Potency [14] | Potency [15] | Potency [16] | Potency [17] | Potency [20]
active: Potency [1] 43.6 µM | Potency [2] 24.5 µM | Potency [3] 43.6 µM | Potency [4] 43.6 µM | Potency [8] 43.6 µM | Potency [10] 38.9 µM

CCCCCCCCCCCCCCCCBr
inactive: cytotoxicity increase [1] 0.813% [at 15.8 µM] | cytotoxicity [2] -3.37% [at 15.8 µM] | cytotoxicity increase [3] -8.22% [at 15.8 µM] | cytotoxicity increase [4] -1.67% [at 15.8 µM] | activity change, negative = cytotoxic [5] 2.39% [at 15.8 µM] | activity change, negative = cytotoxicity [6] 6% [at 15.8 µM] | activity change, negative = cytotoxicity [7] 3.99% [at 15.8 µM] | activity change [8] 2.24% [at 15.8 µM, active compounds read high] | activity change, negative = cytotoxicity [9] 6.9% [at 15.8 µM] | cytotoxicity increase [10] -4.5% [at 15.8 µM] | activity change, negative = cytotoxicity [11] 1.42% [at 19 µM] | viability change, negative = cytotoxic [12] 2.08% [at 19 µM] | activity change, negative = inhibition [13] 3% [at 19 µM] | activity change, negative = inhibition [14] 4.52% [at 19 µM] | activity change, negative = cytotoxicity [15] 1.54% [at 19 µM] | viability change, negative = cytotoxic [16] -1.13% [at 19 µM] | viability change, negative = cytotoxic [17] -2.38% [at 19 µM]

CCCCC(CC)COC(=O)COc1ccc(Cl)cc1C (centres undefined)
inactive: Potency [1] | Potency [2] | Potency [3] | Potency [4] | Potency [5] | Potency [6] | Potency [7] | Potency [8] | Potency [9] | Potency [10] | Potency [11] | Potency [12] | Potency [13] | Potency [14] | Potency [15] | Potency [16] | Potency [17] | Potency [20]
